From PubChem
12-LOX inh: ALOX12 (human) lipoxygenase inhibition | P18054 | purified 12hLO, xylenol orange hydroperoxide absorbance | Potency, µM (highest dose often 108 µM), for inactives: at the highest dose activity change, negative = inhibition, actives largely listed as inhibitors | hit rate 1.1% among 580,000; also: % is scaled to controls: 0 for no effect and ±100 for the full control effect
Target sequence (P18054 whole entry, looked up): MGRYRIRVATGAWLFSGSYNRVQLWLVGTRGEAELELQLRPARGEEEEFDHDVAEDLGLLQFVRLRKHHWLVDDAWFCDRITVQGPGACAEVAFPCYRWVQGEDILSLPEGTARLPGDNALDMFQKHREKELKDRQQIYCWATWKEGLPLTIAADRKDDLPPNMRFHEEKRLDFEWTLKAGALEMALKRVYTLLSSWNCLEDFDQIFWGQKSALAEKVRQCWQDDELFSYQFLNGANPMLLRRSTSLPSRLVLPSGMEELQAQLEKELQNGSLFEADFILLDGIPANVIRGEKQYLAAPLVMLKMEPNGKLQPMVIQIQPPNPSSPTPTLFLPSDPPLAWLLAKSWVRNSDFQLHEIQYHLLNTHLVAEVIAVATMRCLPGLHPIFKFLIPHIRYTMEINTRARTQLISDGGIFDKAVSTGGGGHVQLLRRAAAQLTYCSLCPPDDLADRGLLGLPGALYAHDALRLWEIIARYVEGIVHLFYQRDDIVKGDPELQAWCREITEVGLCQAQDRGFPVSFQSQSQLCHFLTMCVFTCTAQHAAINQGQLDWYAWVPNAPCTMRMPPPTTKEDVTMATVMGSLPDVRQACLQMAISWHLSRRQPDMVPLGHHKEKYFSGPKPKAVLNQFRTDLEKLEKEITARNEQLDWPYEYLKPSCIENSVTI
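Purified human 12hLO (150 nM final) in 25 mM Hepes, 0.01% Triton X-100, pH 7.0 was preincubated 15 min at room temperature with compound. Then 40 uM arachidonic acid was added, 30 min. Hydroperoxide was read by Fe-XO absorbance ratio 573/405 nm.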
BCR signal inh: chronic active BCR signaling inhibition; hit rate 0.05% among 340,000; Potency, µM (highest dose often 46.1 µM), for the others: at the top dose activity change, negative = inhibition, actives largely listed as inhibitors; ABC-DLBCL IkBa-CBG/CBR reporter, luminescence ratio, 4 h; active = well fitted inhibition curve with a large enough effect in the signal ratio, with a control signal flat, not every such curve was filed as active; inconclusive = small, poorly fitted or top-dose-only effect, or effect the other way, or a change in a side signal; the % refers to the signal ratio;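 also: plate controls were basal doxycycline-induced cells for no effect and cells given 10 µM MG132 for full effect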
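Concentration-response series (up to 46 uM) were applied to TMD8 dual-reporter cells for 4 h at 37C with doxycycline. Green/red ratio, after filter-overlap correction, defined %Activity; red signal alone was normalised to basal cells and zero luminescence.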
GRP78 ERSR act: ER stress response induction in glioma | U87-MG GRP78 promoter luciferase reporter, 16 h | Potency, µM, inactives show at the top dose activation, most hits filed as activators | hit rate 0.02% among 420,000 | AID 602332; also: series mostly up to about 76 µM; % of control where 0% means no effect; nearly all actives have a fitted effect of over 35% in size
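ERSR induction read as luciferase luminescence (Bright-Glo, 10 min at room temperature) in stably transfected human U87-MG glioma cells exposed to compounds for 16 h, using GRP78 as sensor.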
Anesthetic bind: candidate novel general anesthetic via apoferritin binding. AID 485281. apoferritin/1-aminoanthracene competitive binding, fluorescence. hit rate 0.074% among 350,000. Potency, µM (top dose mostly 77.5 µM), without a hit: top-dose activity change, negative = displacement, actives largely listed as inhibitors; also: % is scaled to controls: 0 for no effect and ±100 for the full control effect; nearly all actives have a fitted effect of over 20% in size
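Probe: 1-aminoanthracene (50% saturated, PBS). Protein: horse-spleen apoferritin, 10 uM. Incubation: 10 min, room temperature. Detection: 380 nm excitation, 535 nm emission. Analysis: normalized response, four-parameter Hill.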
* hit, by the source's call; ? = inconclusive; . = no result given. An excerpt weighted towards active compounds, which were near 1.1% of everything screened. Unless noted, calls follow the shape of the dose curve; as a rule, active = well fitted curve in the direction sought with a large enough effect; inconclusive = small, poorly fitted or top-dose-only effect, or another doubt; inactive = no such curve, though single readings can be large; an effect the other way counts as inactive or inconclusive. Potency is read from the fitted curve at half-maximal effect.

SMILES | 12-LOX inh | BCR signal inh | GRP78 ERSR act | Anesthetic bind
Cc1ccc(N(CC(=O)NCC2CCCO2)S(=O)(=O)c2ccc(C)cc2)cc1 (configuration not stated) | -24.0% | . | . | .
COc1c(O)cc2c(c1O)C(=O)CC(c1ccccc1)O2 (configuration not stated) | . | -1.5% | . | -16.2%
Cc1ccc(NC(=O)CN(C)C(=O)c2cccc(-n3cccc3)c2)cc1 | 35.5µM* | -1.5% | -2.2% | .
CCc1cccc(OCCCCNCCCOC)c1 | -23.4% | 3.4% | -2.7% | -8.2%
Oc1ccc2ccccc2c1CNc1ccccn1 | 35.5µM* | -6.8% | -4.3% | 3.9%
CCN1CCN(c2ccc(S(=O)(=O)N3CCCCC3)cc2NC(=O)C(C)Oc2ccc(F)cc2)CC1 (configuration not stated) | 44.7µM* | -6.8% | -1.8% | .
O=c1c2c([N+](=O)[O-])cc([N+](=O)[O-])cc2sn1-c1ccc(Br)cc1 | . | ? | 2.3% | -23.5%
Cc1cccc(OCC(=O)N2CCC3(CC2)NC(=O)N(Cc2ccccc2)C3=O)c1 | -6.5% | . | . | .
CC(Nc1ccc(N2CCCC2=O)cc1)c1nc(C(C)(C)C)no1 (configuration not stated) | 6.0% | . | . | .
O=C(Nc1cc(Br)ccc1O)c1cc(-c2ccco2)on1 | 28.2µM* | ? | 1.5% | -3.8%
Cc1ccc(C(=O)O)cc1NC(=S)NC(=O)Cc1ccccc1 | ? | -6.3% | 3.3% | -4.7%
Cc1ccc(OCCOc2ccc(Br)cc2/C=C(/C#N)c2ccccc2)cc1 | -5.1% | . | . | .
COc1ccc(CNC(=S)N/N=C/c2ccc(O)c(OC)c2)cc1 | 31.6µM* | ? | 1.3% | -16.4%
Cc1cccc(NC(=O)NCc2ccc3c(c2)cc(C)n3C)c1 | ? | ? | -2.3% | -7.7%
CCOc1cc(NC(=O)CCl)c(OCC)cc1NC(=O)CCl | -13.2% | 14.1µM* | 7.9% | 5.1%
O=C(O)c1cccc(-n2cccc2/C=C2\NC(=O)N(Cc3ccc(F)cc3)C2=O)c1 | 39.8µM* | -0.5% | -0.4% | -17.6%
COc1ccc(C(=O)NC(=S)NC(C)C)cc1Br | 3.98µM* | -3.5% | 2.9% | -8.9%
Cc1ccc(NC(=O)CN2C(=O)N/C(=C\c3cccn3-c3cccc(C(=O)O)c3)C2=O)cc1 | . | -0.4% | 1.4% | ?
S=C(NCCCc1ccccc1)Nc1ccc(Cl)cc1 | 39.8µM* | ? | -2.4% | -5.4%
Cc1ccc(NC(=O)CN2C(=O)N/C(=C/c3ccc(C)o3)C2=O)cc1 | 35.5µM* | 5.3% | 1.6% | -23.1%
O=C(CCN1CCN(c2cnccn2)CC1)Nc1cc(Cl)ccc1Cl | -2.3% | . | . | .
CN(Cc1ccc(Cl)cc1)S(=O)(=O)c1cn(C)c(=O)n(C)c1=O | -10.4% | . | . | .
CCOC(=O)COc1ccc(C2NC(C(=O)O)CS2)cc1 (configuration not stated) | 31.6µM* | ? | 2.0% | 5.4%
COc1ccccc1N1C(=O)C=C(Sc2nc(C)cc(C)n2)C1=O | 10µM* | ? | -2.4% | 2.1%
Cc1ccccc1-c1nc(C#N)c(NCCc2ccccc2)o1 | -19.4% | . | . | .
SMILES | 12-LOX inh | BCR signal inh | GRP78 ERSR act | Anesthetic bind
O=C(c1cccs1)N1CCCC(CN2CCCC2)CC1 (configuration not stated) | 106.5% | . | . | .
Cc1ccc(-c2nc(N)s[n+]2-c2ccccc2)cc1 | ? | -21.0% | 1.2% | -5.3%
COc1ccc(/C=N/NC(=S)N[C@H]2CC3CCC2C3)cc1 (some centres not stated) | 10µM* | ? | 3.6% | 4.6%
S=C(NCc1ccccc1)NCc1cccc(CNC(=S)NCc2ccccc2)c1 | 31.6µM* | 0.8% | -1.0% | 39.1%
O=C(Oc1cccc2cccnc12)c1ccco1 | 493.0% | 23.1µM* | 6.1% | 1.7%
NS(=O)(=O)c1ccc(N/N=C/C=C/c2ccccc2)c([N+](=O)[O-])c1 | 15.7% | . | . | .
COCCCN(CCOC)C(=O)c1cc2ccccc2c(OC)n1 | -19.0% | . | . | .
CC1c2ccsc2CCN1CC(O)COc1ccc(-c2ccccc2)cc1 (configuration not stated) | 7.0% | . | . | .
S=C(NCc1ccccc1)Nc1cccc2ccccc12 | 44.7µM* | -11.5% | -0.3% | -14.5%
CN(C)/C=C1\Oc2ccc3ccccc3c2C1=O | 5.01µM* | ? | -2.7% | 65.8%
O=C(Nc1cc(S(=O)(=O)N2CCOCC2)ccc1N1CCCC1)c1ccc(F)cc1 | 39.8µM* | -4.1% | -1.7% | .
N#Cc1cc([N+](=O)[O-])ccc1NC(=O)COC(=O)CC12CC3CC(CC(Br)(C3)C1)C2 | -1.9% | . | . | .
COc1cccc(C2NC(=S)NC(C)=C2C(=O)c2ccccc2)c1OC (configuration not stated) | 44.7µM* | ? | -5.1% | -13.9%
COc1ccc2[nH]c(C(=O)NCC(=O)Nc3ccc4c(c3)OCCO4)cc2c1OC | 4.3% | . | . | .
O=C(CC(=O)Nc1ccc(Br)cc1)Nc1ccc(Br)cc1 | 0.0% | -0.9% | 1.1% | -7.3%
CC1=C[C@@H](CNS(=O)(=O)c2ccccc2)[C@H](C(C)C)C[C@H]1CC(=O)NCc1ccc(C#N)cc1 | 35.5µM* | . | . | .
